Where a name gives a salt, the structure may show the parent alone.
Test system: MDA-MB-468
Assay: phospho-S6 immunofluorescence (DAPI-normalised), per-plate z-score; higher = higher phospho-S6 signal (less pathway suppression)
Conditions: 24 h
Procedure: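 GPCR-targeted compound library (MedChemExpress HY-L006) tested on MDA-MB-468 PTEN-null TNBC cells in 384-well plates at 0.1, 1 or 10 uM, combined with vehicle, GDC0941 450 nM or lapatinib 1 uM, for 24 h. Phospho-S6 (S240/244) immunofluorescence normalised to DAPI and expressed as a per-plate z-score; values are the mean of biological triplicates.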

Compound | phospho-S6 immunofluorescence (z-score) (co-treatment: GDC0941 450 nM) | phospho-S6 immunofluorescence (z-score) (co-treatment: lapatinib 1 uM) | phospho-S6 immunofluorescence (z-score) (co-treatment: vehicle)
C[N@+]1(CC2CC2)CC[C@]23c4c5ccc(O)c4O[C@H]2C(=O)CC[C@@]3(O)[C@H]1C5 [Methylnaltrexone (Bromide)] (compound 10 µM) | 0.46 | 0.44 | -0.66
Cc1cccc(C(C)c2c[nH]cn2)c1C (centres undefined) [Medetomidine (hydrochloride)] (compound 10 µM) | 0.08 | 0.79 | 0.41
CCN(CCCCO)C(C)Cc1ccc(O)cc1 (centres undefined) [O-desmethyl Mebeverine alcohol (hydrochloride)] (compound 10 µM) | -0.73 | -0.03 | -0.64
Cc1cccc(Cc2c[nH]cn2)c1C [Detomidine (hydrochloride)] (compound 10 µM) | -1 | 0.28 | 0.19
N#Cc1c(Oc2cccc(OS(=O)(=O)CCCC(F)(F)F)c2)cccc1C(F)(F)F (compound 10 µM) | -3.05 | -2.85 | -5.42
O=C(C[S+]([O-])C(c1ccccc1)c1ccccc1)NO (centres undefined) [Adrafinil] (compound 10 µM) | -0.02 | 0.28 | -0.05
CN1C[C@H](C(=O)N[C@]2(C)O[C@@]3(O)[C@@H]4CCCN4C(=O)[C@H](Cc4ccccc4)N3C2=O)C[C@@H]2c3cccc4[nH]cc(c34)C[C@H]21 [Dihydroergotamine (mesylate)] (compound 10 µM) | 1.05 | 0 | 0.86
CN1CCC2=C(C1)c1ccccc1Cc1ccccc12 [Setiptiline] (compound 10 µM) | -0.28 | -1.52 | -0.24
CO[C@]12C[C@@H](COC(=O)c3cncc(Br)c3)CN(C)[C@@H]1Cc1cn(C)c3cccc2c13 [Nicergoline] (compound 10 µM) | 0.57 | -0.56 | -0.38
COc1ccc2[nH]cc(C3=CCNCC3)c2c1 (compound 10 µM) | -0.19 | -2.58 | -0.11
NCC(O)c1ccc(O)cc1 (centres undefined) [Octopamine (hydrochloride)] (compound 10 µM) | 0.26 | 0.86 | 1.09
CN1C(=O)COc2c(C(=O)NC3CN4CCC3CC4)cc(Cl)cc21 (centres undefined) [Azasetron (hydrochloride)] (compound 10 µM) | 0.53 | 0.2 | 1.23
CC(C)(C)NCC(O)c1cc(Cl)c(N)c(Cl)c1 (centres undefined) [Clenbuterol (hydrochloride)] (compound 10 µM) | 1.42 | 1.64 | 0.37

— the supplement of paper PMC7411640
